Compound activity (PubChem BioAssay)
NTR1 agonist – agonists of human NTR1, primary screen, imaging, U2OS cells, beta-arrestin-GFP, high content | Neurotensin receptor type 1 (Homo sapiens), P30989 | activation, % at 20 µM | NTR1-U2OS beta-arrestin-GFP spot imaging, agonist mode | actives 0.17% (n = 330,000);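 active = activation at or above 40% of the spot to cytoplasm intensity ratio, with at least 20 cells analyzed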;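 also: 0% = DMSO without peptide and 100% = 100 nM NTR1 peptide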
Target sequence (P30989 whole entry, looked up): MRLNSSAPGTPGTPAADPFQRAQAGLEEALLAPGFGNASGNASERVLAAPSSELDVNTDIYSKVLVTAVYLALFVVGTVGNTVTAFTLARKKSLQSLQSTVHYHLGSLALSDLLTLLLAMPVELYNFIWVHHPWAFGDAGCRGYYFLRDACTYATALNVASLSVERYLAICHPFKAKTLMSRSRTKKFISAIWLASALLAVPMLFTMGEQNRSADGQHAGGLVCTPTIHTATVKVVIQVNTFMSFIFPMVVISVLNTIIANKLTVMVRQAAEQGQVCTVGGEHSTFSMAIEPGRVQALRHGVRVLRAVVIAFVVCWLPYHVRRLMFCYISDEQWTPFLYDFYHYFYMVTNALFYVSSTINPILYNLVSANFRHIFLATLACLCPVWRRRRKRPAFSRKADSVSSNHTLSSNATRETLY
ALR H2O2 inh – inhibitors of human ALR sulfhydryl oxidase, primary screen, biochemical, H2O2 detection, HRP-luminol luminescence, single point; inhibition, % (concentration not given with the values); FAD-linked sulfhydryl oxidase ALR (Homo sapiens), P55789; actives 3.8% (n = 290,000); purified ALR, DTT oxidation; AID 485317, 2010;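 active = mean replicate inhibition above about 79%, with every replicate also reaching it, limit read from the data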
Target sequence (P55789 whole entry, looked up): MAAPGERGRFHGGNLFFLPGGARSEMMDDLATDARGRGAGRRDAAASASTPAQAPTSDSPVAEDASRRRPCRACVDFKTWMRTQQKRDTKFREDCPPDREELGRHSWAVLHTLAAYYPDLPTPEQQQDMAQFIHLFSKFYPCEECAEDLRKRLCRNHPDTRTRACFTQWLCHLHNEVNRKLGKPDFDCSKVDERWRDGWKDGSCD
UBC9 SUMO inh – inhibitors of in vitro SUMOylation cascade, primary screen, biochemical, HTRF, uHTS | SUMO-conjugating enzyme UBC9 (Homo sapiens), P63279 | HTRF SUMOylation assay, SAE1/SAE2 + UBC9 | inhibition, % at 35 µM | actives 0.36% (n = 290,000); in the data active = inhibition above about 50%, passing the limit was not always enough
H9c2 protect – cardioprotection against H2O2-induced cell death, primary screen, uHTS, H9c2 cells, ATPLite luminescence; H9c2 cardiomyocytes, H2O2 injury protection, 2 h; protection from H2O2 cell death, % at 20 µM; actives 0.63% (n = 360,000);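 active = compounds giving at least 50% protection of heart cells from peroxide-induced death in the single-dose screen, raw or plate-pattern-corrected value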;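 also: 0% = DMSO wells with peroxide and 100% = DMSO wells without peroxide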
Numbers without * were called inactive; u = inconclusive; x = no result given. Most compounds without a hit are left out; they make up all but 3.9% or so of the library.

SMILES | NTR1 agonist | ALR H2O2 inh | UBC9 SUMO inh | H9c2 protect
Cc1cccc(NC(=O)Nc2ccc(Oc3c(F)c(F)c(F)c(F)c3F)cc2)c1 | -1 | 1 | 21 | -4
COc1cnc(-c2ccccn2)nc1Oc1cccc(Cl)c1 | 1 | 95* | 9 | 10
NS(=O)(=O)c1ccc(N=Nc2c[nH]c(=O)c(O)c2)cc1 | 0 | 90* | u | -2
COc1ccc2nc3cccc(OC)c3nc2c1 | 1 | x | 61 | 58*
O=C(CSCCO)Nc1cccc(C(F)(F)F)c1 | 1 | 2 | 24 | -2
CC1(C)CC(=O)C2=C(C1)Nc1ccccc1NC2c1ccc(F)cc1 (stereo not given) | 0 | 99* | 18 | 4
Cc1ccccc1Cn1cccc1/C=C1/C(=N)N2C=CSC2=NC1=O | 3 | x | 28 | 3
CC1Cn2c(nnc2-c2ccc(F)cc2)S1 (stereo not given) | 0 | x | -7 | 6
C=CCc1cc(/C=C2/NC(=O)NC2=O)cc(OCC)c1O | 1 | 9 | 14 | 0
Cc1cccc(CSc2ccc(-c3ccco3)nn2)c1 | 0 | 98* | 20 | -4
N#Cc1c(N)sc2c1CCCCCC2 | 2 | 99* | 7 | -3
C[C@H](CO)N1C[C@H](C)[C@@H](CN(C)S(=O)(=O)c2ccc(F)cc2)Oc2ccc(NC(=O)Nc3ccc4c(c3)OCO4)cc2C1=O | 4 | x | x | 62*
Cc1c(C(=O)N2CCCCC2)c(S(=O)(=O)NCc2ccc(N(C)C)cc2)c(C)n1C | 1 | 98* | 6 | 0
Cc1cccnc1Nc1nc(-c2ccccn2)cs1 | 6 | 5 | 19 | -1
COc1ccc(C2C(C(=O)c3cc4cccc(OC)c4o3)=C(O)C(=O)N2CCCN(C)C)cc1OC (stereo not given) | x | x | 16 | x
O=C(c1ccccc1-c1ncc[nH]1)N1CCCC(Nc2ccc(F)cc2)C1 (stereo not given) | 0 | 99* | 4 | 5
CCC(C)[C@H](N)c1nnc(SCC(=O)Nc2cccc(Cl)c2)o1 (stereo not given in full) | 0 | 41 | 0 | 0
COc1cc(NC(=O)CSCc2ccccc2)c(C(=O)O)cc1OC | 0 | 76* | 7 | 4
Cc1cc(NS(=O)(=O)c2ccc(NC(=O)Nc3cccc(Cl)c3)cc2)no1 | -1 | 98* | 30 | 1
COCCn1c(=S)[nH]c2cc(C(=O)NCC3CCCO3)ccc2c1=O (stereo not given) | 1 | 98* | -3 | 6
Cc1nc2nc(-c3ccco3)[nH]n2c(=O)c1C | -1 | 2 | 18 | 0
c1ccc(-c2nc(Sc3ncnc4c3cnn4-c3ccccc3)n[nH]2)cc1 | -1 | 64 | 11 | x
Cn1nccc1C(=O)N/N=C/c1ccccc1[N+](=O)[O-] | -1 | 4 | 9 | -4
CC(=O)c1ccc(NC(=O)C(C)OC(=O)CCCN=C2NS(=O)(=O)c3ccccc32)cc1 (stereo not given) | 0 | 1 | x | -1
COc1ccc(C(=O)NNC(=O)c2ccncc2)cc1[N+](=O)[O-] | -2 | -7 | 2 | 7
SMILES | NTR1 agonist | ALR H2O2 inh | UBC9 SUMO inh | H9c2 protect
CCOC(=O)c1cnc(-n2nc(C)cc2C)nc1Nc1ccc(OC)cc1 | 4 | x | 16 | 50*
COC(=O)c1ccc(NC(=O)N2CCOCC2)cc1 | 1 | 28 | 1 | 7
CNc1cc(Cl)nc(SC)n1 | -1 | 23 | -7 | 7
Cc1ccc(NCc2nnc3n2CCCCC3)c(C)c1 | 0 | 99* | 1 | 3
O=C(CCc1ccccc1)NNC(=O)c1ccc(Cl)cc1 | 0 | -27 | 0 | 1
N=C(N)SCc1ccccc1Cl | 1 | 100* | 5 | -9
Cc1ccccc1-c1nc(CS(=O)CC(=O)NC2CCCCC2)c(C)o1 (stereo not given) | 1 | 99* | -13 | -6
O=C1C2C3CCC(C3)C2C(=O)N1CNc1ccccc1 (stereo not given) | 1 | 39 | -6 | 6
COc1ccc(CNC(=O)C(C)N(Cc2ccco2)C(=O)c2snc(C(N)=O)c2N)cc1 (stereo not given) | 5 | 1 | 39 | -2
Cc1cccc(CC2S/C(=N/N=C/c3ccco3)NC2=O)c1 (stereo not given) | 1 | -14 | 20 | -5
CCn1cc(SCC(=O)Nc2cc(C)on2)c2ccccc21 | -2 | 95* | -17 | -3
O=C(c1cccc(N2CCNC2=O)c1)N1CCCC(Nc2cccc(F)c2)C1 (stereo not given) | -1 | 74 | 4 | -3
O=C(NNC(=O)c1cccs1)c1ccccc1 | 3 | 2 | 2 | 2
CCN(CC)c1ccc(/C=N/Nc2ccc(C)cc2)c(O)c1 | x | 45 | 10 | 0
CC(=O)NNC(=O)c1[nH]c2ccc(Br)cc2c1-c1ccccc1 | 1 | 97* | -7 | 5
CCC(c1nnnn1Cc1ccc2c(c1)OCO2)N1CCN(c2ccc(OC)cc2)CC1 (stereo not given) | 0 | 88* | -12 | 2
CC(=O)Nc1cccc(-c2cc(NC(C)=O)c3ncc(-c4cccc(C(C)=O)c4)n3c2)c1 | x | x | x | 59*
COc1cccc(C2c3[nH]c4ccccc4c3C[C@H]3C(=O)N(CCCCCO)CC(=O)N23)c1 (stereo not given in full) | 0 | 98* | -10 | 11
Nc1ncc2c(n1)-c1ccoc1CC2 | -1 | 89* | 36 | 0
COc1cccc2sc(Nc3nc(-c4ccncc4)cs3)nc12 | 3 | x | 12 | 18
CCc1nnc(NC(=O)CSc2nc3[nH]c(=O)cc(O)c3s2)s1 | -1 | 99* | x | 12
CNC(=O)COC(=O)/C=C/c1nc2ccccc2s1 | -2 | x | 21 | -4
COc1cc(/C=N/NC(=O)c2cccc3ccccc23)cc(OC)c1O | 0 | 0 | 2 | -1
CC(=O)Nc1ccc(NC(=O)CSc2nc(N)c(NC(=O)c3ccco3)c(=O)[nH]2)cc1 | 1 | 99* | 10 | 0
COc1ccc(CNC(=O)c2cc(S(=O)(=O)N3CCOCC3)cn2C)cc1 | -1 | 4 | 14 | 0
SMILES | NTR1 agonist | ALR H2O2 inh | UBC9 SUMO inh | H9c2 protect
Cc1ccccc1CSCCNS(C)(=O)=O | -1 | 30 | 11 | 4
CC1(C)N([O-])C(c2cccs2)=C[N+]1=O | 0 | -5 | 22 | 2
CCn1c(CC(=O)Nc2ccccc2OC)nnc1SCC(=O)Nc1ccccc1F | -1 | 93* | 3 | -4
COc1ccc(C2CC(C(F)(F)F)n3nc(C(=O)NCc4c(C)nn(C)c4C)c(Cl)c3N2)cc1 (stereo not given) | 2 | -4 | 18 | -8
CCCCn1[nH]c(-c2ccccc2)cc1=O | 3 | 8 | 80* | -5
C=CCn1c(SCC(=O)Nc2nc(C)cs2)nnc1C(C)NC(=O)c1ccccc1Cl (stereo not given) | -1 | 94* | 26 | 6
Cc1ccc(NC(=O)CN(C)S(=O)(=O)c2cccc3cccnc23)cc1 | -1 | 95* | 11 | 2
COCCN(C(=O)CSc1nnc(-c2ccccc2F)o1)c1c(N)n(Cc2ccccc2)c(=O)[nH]c1=O | x | x | x | 4
C[C@@H](NC(=O)c1nc[nH]c1C(=O)N[C@H](C)c1ccccc1)c1ccccc1 | -1 | 13 | x | 11
